Screening results from PubChem BioAssay.
LT uptake inh: anthrax lethal toxin internalization inhibition. hit rate 0.67% among 70,000. Cells, anthrax lethal toxin internalization, FRET ratio (460/530). Potency, µM (series often up to 40 µM), inactives show at the top dose activity change, negative = inhibition, hits mostly inhibitors; also: % is scaled to controls: 0 for no effect and ±100 for the full control effect; nearly all actives have a fitted effect of over 50% in size
AmpC det inh: blocks E. coli AmpC beta-lactamase in presence of detergent; P00811; purified AmpC, nitrocefin hydrolysis with detergent; Potency, µM (doses to about 28.7 µM), inactives show top-dose activity change, negative = inhibition; hit rate 0.09% among 71,000; AID 584; active = well fitted curve in the direction sought with a large enough effect; inconclusive = small, poorly fitted or top-dose-only effect; also: % is scaled to controls: 0 for no effect and ±100 for the full control effect
Target sequence (P00811 whole entry, looked up): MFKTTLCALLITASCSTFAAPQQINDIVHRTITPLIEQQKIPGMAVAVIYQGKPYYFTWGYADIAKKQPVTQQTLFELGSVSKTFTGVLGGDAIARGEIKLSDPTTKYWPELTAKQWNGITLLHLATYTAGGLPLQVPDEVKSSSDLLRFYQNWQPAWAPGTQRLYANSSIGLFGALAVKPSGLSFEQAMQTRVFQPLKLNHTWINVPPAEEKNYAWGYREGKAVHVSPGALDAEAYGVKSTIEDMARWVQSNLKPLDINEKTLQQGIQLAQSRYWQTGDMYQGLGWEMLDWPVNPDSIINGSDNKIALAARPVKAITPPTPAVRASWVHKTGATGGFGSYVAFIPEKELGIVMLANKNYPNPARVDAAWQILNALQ
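E. coli AmpC (5.3 nM) in 20 mM phosphate pH 7.0 with 0.01% Triton X-100, preincubated 15 min RT with compound; nitrocefin (2 uL of 800 uM stock) hydrolysis followed by 480 nm absorbance every 20 s over 4 min.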
AmpC nodet inh: blocks E. coli AmpC beta-lactamase in absence of detergent; P00811; AmpC nitrocefin hydrolysis, absorbance 480 nm, no detergent; Potency, µM (series often up to 28.7 µM), without a hit: top-dose activity change, negative = inhibition; hit rate 1.8% among 71,000; AID 585; also: % of control where 0% means no effect
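AmpC, 20 mM phosphate pH 7.0; 15 min cpd preinc, RT; start with nitrocefin (800 uM stock); A480 kinetic read, 20 s intervals, 4 min. No-enzyme wells = negative control.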
SmPrx2 inh: inhibitors of Schistosoma mansoni peroxiredoxin 2; Potency, µM; hit rate 0.07% among 65,000; AID 448; S. mansoni Prx2 activity coupled to TGR/GSH (TGR is thioredoxin glutathione reductase), NADPH fluorescence loss, qHTS
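Purified S. mansoni TGR and Prx2 in pH 7.4 phosphate buffer with EDTA and Tween-20 were preincubated with compounds for 15 min. Further NADPH/GSH was added, then a 2.5 mM H2O2 aliquot initiated turnover, followed kinetically by NADPH fluorescence.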
An asterisk follows results filed as active; ? = inconclusive; · = no result given; ! = not active in a repeat; [ ] = dose if it differs, or a comment. Most compounds without a hit are left out; they make up all but 2.4% or so of the library. Unless noted, calls follow the shape of the full dose curve. Potency is read from the fitted curve at half-maximal effect.

SMILES	LT uptake inh	AmpC det inh	AmpC nodet inh	SmPrx2 inh
COc1cc2c(cc1OC)-c1nnc(-c3cccs3)n1C(C)(C)C2	-7%	10%	4µM*[single pt active]	>57
COC(=O)CC[C@@H](C)[C@H]1CC[C@H]2[C@H]3CC[C@H]4C[C@@H]5CC[C@@]4(C)C3(O5)[C@@H](Br)[C@@H](Br)[C@@]12C	?	0%[5.75 µM]	-6%[5.75 µM]	>57
CC(=O)c1ccc(OCC(O)CN2CCN(CCO)CC2)cc1 (stereo not given)	1%	11%	4µM*[single pt active]	>57
O=C(O)CCc1ccc(-c2ccccc2)[nH]1	6%[8 µM]	-9%[5.75 µM]	-5%[5.75 µM]	>57
CCN1CCN(C(=O)c2cc3c(-c4ccc(Cl)cc4)nn(C)c3s2)CC1	5%	9%	155%	>57
COCCn1c(=O)cnc2cnc(Oc3ccc(OC)cc3)nc21	-7%	1%	6%	>57
O=c1c(-c2ccc3c(c2)OCCO3)coc2c(CN3CCOCC3)c(O)ccc12	-18%	12%	4%	>57
C[C@@H]1CN(CCCn2c3ccccc3c3ccccc32)C[C@H](C)N1	32µM*	-3%	84%	>57
C[C@H](O)[C@H](O)[C@@H]1CNc2nc(N)[nH]c(=O)c2N1	9%	-4%	-4%	>57
N#Cc1cn(-c2ccccc2)nc1-c1ccccc1	-6%	2%	-13%	>57
CCOC(=O)Nc1ccc2c(c1)N(C(=O)OCCN(C)C)c1ccccc1CC2	-12%	9%	4µM*[single pt active]	>57
CN(C)CN1CSC(=S)N(CN(C)C)C1	-1%[8 µM]	-6%[5.75 µM]	-13%[5.75 µM]	>57
Cc1cc(O)c(C(C)(C)C)cc1Sc1cc(C(C)(C)C)c(O)cc1C	?	6%	13µM*	·
N#Cc1c(NC(=O)CSc2n[nH]c(Cc3ccccc3)n2)oc(-c2ccccc2)c1-c1ccccc1	?	-1%	10µM*	>57
O=c1c(O)c(-c2ccc(O)c(O)c2)oc2cc(O)ccc12	-12%	-2%	13µM*!	>57
COc1ccc(C)cc1NC(=O)c1cc2c(CO)cnc(C)c2oc1=N	?	13%	3.2µM*[single pt active]	>57
Nc1nc(-c2ccco2)nn1C(=O)CCc1ccccc1	9%	-7%	26%	>57
O=C(CCCCn1c(=O)[nH]c2ccccc2c1=O)N1CCN(c2cccc(C(F)(F)F)c2)CC1	?	-4%	93%	>57
NC(=O)N[C@H](CC(=O)O)C(=O)O	-5%[8 µM]	-5%[5.75 µM]	14%[5.75 µM]	>57
N#Cc1ccc(CN2CCC3(CC2)CCN(C(=O)c2ccco2)CC3)cc1	?	0%	1%	>57
Brc1ccccc1CN1CCC(N2CCCCC2)CC1	10µM*	6%	-20%	·
CCCC(=O)n1nc(-c2ccco2)nc1SCc1ccccc1	-3%	-7%	10µM*	>57
CCOC(=O)CSc1nnc(Cn2c(=O)sc3ccccc32)n1C	1%	5%	8%	>57
CO[C@]1(NC(=O)CSCC#N)C(=O)N2C(C(=O)O)=C(CSc3nnnn3C)CS[C@H]21	?	?	7.9µM*![single pt active]	>57
COC(=O)c1ccc(-c2nc(-c3cccs3)no2)cc1	-16%	14%	4µM*[single pt active]	>57
SMILES	LT uptake inh	AmpC det inh	AmpC nodet inh	SmPrx2 inh
CC1=C(C(=O)Nc2ccccc2)C(c2ccco2)C(C#N)=C(SCC(=O)OC(C)C)N1 (stereo not given)	?	6%	16%	·
N[C@H](CCl)C(=O)O	0%	-1%	-3%	>57
CCOC(=O)N1CCN(C(=O)c2cccc(NC3=NC4CS(=O)(=O)CC4S3)c2)CC1 (stereo not given)	0%	-3%	-3%	>57
O=c1c2[nH]c3ccc(F)cc3c2ncn1CCN1CCN(Cc2ccccc2)CC1	-10%	10%	3.2µM*[single pt active]	>57
COc1ccc2[nH]cc(CCNc3ncnc4ccc(-c5ccccc5OC)cc34)c2c1	10µM*	9%	10%	>57
Cc1ccccc1S(=O)(=O)Cc1ccc(C(=O)N2CC(C)CC(C)C2)o1 (stereo not given)	3%	10%	4µM*[single pt active]	>57
CCOc1ccc(-n2c(Cc3cc(=O)[nH]c(=O)[nH]3)nnc2SCC(=O)OC)cc1	-10%	9%	4µM*[single pt active]	>57
O=C(Nc1ccc(Cl)cc1)N(Cc1cccs1)Cc1cccs1	-21%	2%	5µM*	·
CNc1ccc2oc(C[C@@H]3O[C@@]4(CC[C@H]3C)O[C@@H]([C@@H](C)C(=O)c3ccc[nH]3)[C@@H](C)C[C@H]4C)nc2c1C(=O)O	?	-11%	6%	>57
COC(=O)[C@H]1[C@@H]2C[C@H]3c4[nH]c5ccccc5c4CCN3C[C@@H]2CC[C@@H]1O	-7%	1%	10%	>57
O=C(Cn1c(=O)oc2cc(S(=O)(=O)N3CCCCCC3)ccc21)NC1CCCCC1	-16%	11%	4µM*[single pt active]	>57
COc1ccc(NC(=O)CN(C)S(=O)(=O)c2cccc3cccnc23)cc1	7%	13%	-4%	>57
O=C1Cc2c([nH]c3ccc(Br)cc23)-c2ccccc2N1	-18%	-4%	16µM*!	>57
O=C(NCCN1CCN(C(=O)Nc2ccccc2)CC1)Nc1ccccc1	-15%	12%	4µM*[single pt active]	>57
COC(=O)c1ccc(CSc2nc3scc(-c4cccs4)c3c(=O)[nH]2)o1	-2%	-5%	13µM*	>57
CCN(CC)C(=O)c1ccc(CS(=O)(=O)c2ccc(OC)cc2)o1	-10%	14%	4µM*[single pt active]	>57
O=C(NCc1ccc(F)cc1)c1cc2n(n1)C(C(F)(F)F)CC(C1CC1)N2 (stereo not given)	-3%	11%	4µM*[single pt active]	>57
CCC(C)C(=O)Nc1nc2c(s1)C(=O)CC(C)(C)C2 (stereo not given)	9%	11%	4µM*[single pt active]	>57
N#Cc1cc2ccccc2nc1SCC(=O)Nc1ccc(S(=O)(=O)N2CCCC2)cc1	-5%	14%	5µM*	>57
CC(=O)c1ccc(OCC(O)CN2C(C)(C)CC(O)CC2(C)C)cc1 (stereo not given)	1%	14%	4µM*[single pt active]	>57
O=C(Nc1cccnc1)C(Cc1ccccc1)n1cccc1 (stereo not given)	-1%	8%	27%	>57
CC(C)(O)[C@H]1[C@H]2OC(=O)[C@@H]1[C@]1(O)C[C@H]3O[C@]34C(=O)O[C@H]2[C@]14C (tested in a mixture with another compound)	2%	-4%	6%	>57
Cc1cc(NC(=O)Cc2cccs2)no1	-2%	-5%	13µM*	>57
Cc1nc2c3ccccc3n(CC(=O)c3ccc(F)cc3)c(=O)n2n1	?	14%	4µM*[single pt active]	>57
O=C(COC(=O)c1cc(-c2ccco2)nc2ccccc12)NCc1ccc2c(c1)OCO2	?	-12%	13µM*	>57
N#Cc1ccc(CN2CC3(CCN(C(=O)c4cnccn4)CC3)C2)cc1	-3%	-1%	4%	>57
